In PubChem BioAssay:
Active and inactive are the calls of the source.

Tests used:
Albumin (Bos taurus) = Albumin (Bos taurus) (UniProt P02769); test: bovine serum albumin binders on microarray, profiling panel, artefact control for SMM control protein annotation, biochemical, small-molecule microarray, Alexa647 label, 635/667 nm fluorescence (AID 1118); settings: BSA-A647 binding, fluorescence 635 nm, higher = more signal;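 note: score merges 667 nm emission intensity and signal-to-noise per printed compound spot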
[1] = small-molecule microarray binders of probe aXIP, primary screen, biochemical, NeuroSMM set, 635/667 nm fluorescence (AID 1119); settings: higher = more signal, called active from +8 up or from −8 down;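 note: probe is the protein aXip251-270 applied at 1 µg/mL to compound-printed slides; binding of probe to printed compounds measured as 667 nm fluorescence plus signal to noise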
[2] = small-molecule binders of probe aNOTCH3, primary screen, biochemical, small-molecule microarray, 635/667 nm fluorescence (AID 1120); settings: higher = more signal;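 note: probe is a biotin-tagged antibody raised against NOTCH3 rather than NOTCH3 protein; score merges spot fluorescence near 667 nm with spot signal to noise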
[3] = small-molecule binders of probe aNOTCH2, primary screen, biochemical, small-molecule microarray, 635/667 nm fluorescence (AID 1121); settings: higher = more signal;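 note: score merges feature fluorescence read at 667 nm with its signal to noise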
[4] = target: Carbonic anhydrase 2 (Homo sapiens) (UniProt P00918); test: CAII small-molecule binders, profiling panel, biochemical, small-molecule microarray, Alexa647-labelled CAII (AID 1122); settings: CAII-A647 binding fluorescence, higher = more signal
[5] = COS7 lysate on small-molecule microarray, probe aHis, 635 nm (AID 1123); settings: COS7 cell lysate, fluorescence, higher = more signal;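 note: z-score combines 667nm fluorescence intensity with signal-to-noise per printed compound spot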
[6] = compound binding in COS7 lysate, probe aLAP1, primary screen, cell lysate, small-molecule microarray (AID 1124); settings: probe aLAP1, fluorescence, higher = more signal;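 note: lysate comes from COS7 cells expressing LAP1 and is applied at 0.3 µg/mL; score merges spot fluorescence near 667 nm with signal-to-noise over triplicate slides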
Sam68 (KHDRBS1) = test: Sam68 small-molecule binders, primary screen, biochemical, small-molecule microarray, 635 nm fluorescence (AID 1125); settings: small-molecule microarray binding, higher = more signal;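 note: score merges 667 nm channel intensity with signal to noise over triplicate slides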
[7] = test system: Chordin-like protein 2 (CHRDL2); test: CHRDL2 small-molecule binders, primary screen, biochemical, small-molecule microarray, 635 nm fluorescence (AID 1126); settings: small-molecule microarray binding, fluorescence 635 nm; higher = more signal;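 note: printed compound slides probed with Chrdl2 protein at 4 µg/mL for 1 h at 4 C; score merges 667 nm emission intensity with signal to noise over three replicate slides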
[8] = target: Concanavalin-A (Canavalia ensiformis) (UniProt P02866); test: ConA small-molecule binders, primary screen, artefact control for SMM control protein annotation, biochemical, small-molecule microarray, Alexa647 label, 635 nm (AID 1127); settings: ConA-A647 binding fluorescence, higher = more signal;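 note: z combines 667 nm emission intensity with signal-to-noise across three replicate slides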
[9] = anti-His antibody binders, primary screen, artefact control for SMM control protein annotation, biochemical, small-molecule microarray, 635 nm fluorescence (AID 1128); settings: anti-His Alexa647 antibody binding, higher = more signal;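 note: score merges feature fluorescence with signal-to-noise for each printed compound spot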
[10] = test system: Human papillomavirus type 1a E7 protein (residues 1-88); test: HPV1a E7 small-molecule binders, primary screen, biochemical, small-molecule microarray, residues 1-88, 635 nm (AID 1129); settings: small-molecule microarray binding, fluorescence 635 nm; higher = more signal
[11] = target: Focal adhesion kinase 1 (Homo sapiens) (UniProt Q05397); test: small-molecule microarray binders of FAK, primary screen, biochemical, 635/667 nm fluorescence, BSA, DTT (AID 1130); settings: PTK2 binding, 635 nm fluorescence, higher = more signal;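 note: composite of spot emission at 667 nm and signal to noise over triplicate slides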
[12] = test system: Fibrinogen (Alexa647-labelled); test: fibrinogen binders on compound microarrays, profiling panel, artefact control for SMM control-protein annotation, biochemical, small-molecule microarray, 635/667 nm fluorescence (AID 1131); settings: fibrinogen-A647 binding fluorescence, higher = more signal;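 note: z-score merges 667 nm fluorescence with per-spot signal-to-noise over triplicate slides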
[13] = target: Follistatin (Homo sapiens) (UniProt P19883); test: follistatin binders on small-molecule microarrays, primary screen, biochemical, small-molecule microarray, 635/667 nm fluorescence (AID 1132); settings: FST binding, 635 nm fluorescence, higher = more signal
[14] = target: Fibroblast growth factor 2 (Homo sapiens) (UniProt P09038); test: FGF2 binders on small-molecule microarrays, primary screen, biochemical, small-molecule microarray, 635/667 nm fluorescence (AID 1133); settings: small-molecule microarray binding, FGF2, fluorescence 635/667; higher = more signal
[15] = mitochondrial membrane potential change in A549 cells, profiling panel, cell-based, JC-1 fluorescence, basal, 24 h, 100 nL (AID 1138); settings: higher = more signal;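 note: A549 lung adenocarcinoma cells under basal conditions with no added stimulus; test concentration not given here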
Lefty1 = Lefty1 binders on small-molecule microarrays, primary screen, biochemical, small-molecule microarray, 635/667 nm fluorescence (AID 1139); settings: small-molecule microarray binding, fluorescence 635/667; higher = more signal
[16] = test system: wheat germ agglutinin (Triticum aestivum), Alexa647-labelled; test: wheat germ agglutinin binders on compound microarrays, profiling panel, artefact control for SMM control-protein annotation, biochemical, small-molecule microarray, 635/667 nm fluorescence (AID 1140); settings: WGA-A647 binding, 635 nm fluorescence, higher = more signal;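 note: score merges 667 nm feature emission with signal to noise over triplicate slides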
[17] = target: Luciferin 4-monooxygenase (Photinus pyralis) (UniProt P08659); test: firefly luciferase enzyme inhibitors, primary screen, biochemical, luminescence, purified enzyme, 2006 set (AID 1141); settings: SteadyGlo luminescence, 30 min, higher = more signal, called active from +8 up or from −8 down;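 note: cell-free assay with purified firefly luciferase at 100 ng per well in PBS; test concentration not given here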
Chain of Luciferin 4-monooxygenase (Photinus pyralis) (P08659 whole entry, looked up): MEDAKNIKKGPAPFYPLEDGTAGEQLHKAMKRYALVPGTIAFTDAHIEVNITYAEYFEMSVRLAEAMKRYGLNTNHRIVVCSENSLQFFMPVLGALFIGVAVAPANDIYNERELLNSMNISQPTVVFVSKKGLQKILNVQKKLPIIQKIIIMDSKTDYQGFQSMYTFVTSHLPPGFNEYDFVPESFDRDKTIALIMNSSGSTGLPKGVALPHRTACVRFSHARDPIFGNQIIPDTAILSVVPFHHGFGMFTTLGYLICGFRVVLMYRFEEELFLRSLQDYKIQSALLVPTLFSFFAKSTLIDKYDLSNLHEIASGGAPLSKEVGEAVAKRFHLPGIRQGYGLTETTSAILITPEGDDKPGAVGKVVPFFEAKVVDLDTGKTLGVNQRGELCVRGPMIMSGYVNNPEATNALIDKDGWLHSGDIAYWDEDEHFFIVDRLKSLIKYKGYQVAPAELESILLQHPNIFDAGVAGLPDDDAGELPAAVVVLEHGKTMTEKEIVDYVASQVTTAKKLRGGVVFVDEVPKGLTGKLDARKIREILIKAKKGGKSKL

Chain of Fibroblast growth factor 2 (Homo sapiens) (P09038 whole entry, looked up): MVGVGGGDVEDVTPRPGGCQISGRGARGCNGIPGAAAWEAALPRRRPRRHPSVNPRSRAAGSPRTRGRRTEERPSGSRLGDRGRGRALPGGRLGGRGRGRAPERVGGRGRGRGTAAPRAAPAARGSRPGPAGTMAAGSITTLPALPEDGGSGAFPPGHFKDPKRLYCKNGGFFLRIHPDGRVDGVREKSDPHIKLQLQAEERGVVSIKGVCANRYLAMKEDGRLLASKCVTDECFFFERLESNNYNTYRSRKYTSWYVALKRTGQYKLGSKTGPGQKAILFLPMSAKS
Chain of Concanavalin-A (Canavalia ensiformis) (P02866 whole entry, looked up): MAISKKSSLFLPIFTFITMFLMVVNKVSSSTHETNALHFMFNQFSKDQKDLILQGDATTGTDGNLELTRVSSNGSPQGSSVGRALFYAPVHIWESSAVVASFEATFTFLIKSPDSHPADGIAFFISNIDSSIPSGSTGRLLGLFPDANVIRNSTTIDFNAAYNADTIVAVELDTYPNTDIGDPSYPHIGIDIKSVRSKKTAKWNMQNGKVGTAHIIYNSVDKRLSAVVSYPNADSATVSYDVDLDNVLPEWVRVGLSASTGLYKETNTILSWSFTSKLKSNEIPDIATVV
Chain of Focal adhesion kinase 1 (Homo sapiens) (Q05397 whole entry, looked up): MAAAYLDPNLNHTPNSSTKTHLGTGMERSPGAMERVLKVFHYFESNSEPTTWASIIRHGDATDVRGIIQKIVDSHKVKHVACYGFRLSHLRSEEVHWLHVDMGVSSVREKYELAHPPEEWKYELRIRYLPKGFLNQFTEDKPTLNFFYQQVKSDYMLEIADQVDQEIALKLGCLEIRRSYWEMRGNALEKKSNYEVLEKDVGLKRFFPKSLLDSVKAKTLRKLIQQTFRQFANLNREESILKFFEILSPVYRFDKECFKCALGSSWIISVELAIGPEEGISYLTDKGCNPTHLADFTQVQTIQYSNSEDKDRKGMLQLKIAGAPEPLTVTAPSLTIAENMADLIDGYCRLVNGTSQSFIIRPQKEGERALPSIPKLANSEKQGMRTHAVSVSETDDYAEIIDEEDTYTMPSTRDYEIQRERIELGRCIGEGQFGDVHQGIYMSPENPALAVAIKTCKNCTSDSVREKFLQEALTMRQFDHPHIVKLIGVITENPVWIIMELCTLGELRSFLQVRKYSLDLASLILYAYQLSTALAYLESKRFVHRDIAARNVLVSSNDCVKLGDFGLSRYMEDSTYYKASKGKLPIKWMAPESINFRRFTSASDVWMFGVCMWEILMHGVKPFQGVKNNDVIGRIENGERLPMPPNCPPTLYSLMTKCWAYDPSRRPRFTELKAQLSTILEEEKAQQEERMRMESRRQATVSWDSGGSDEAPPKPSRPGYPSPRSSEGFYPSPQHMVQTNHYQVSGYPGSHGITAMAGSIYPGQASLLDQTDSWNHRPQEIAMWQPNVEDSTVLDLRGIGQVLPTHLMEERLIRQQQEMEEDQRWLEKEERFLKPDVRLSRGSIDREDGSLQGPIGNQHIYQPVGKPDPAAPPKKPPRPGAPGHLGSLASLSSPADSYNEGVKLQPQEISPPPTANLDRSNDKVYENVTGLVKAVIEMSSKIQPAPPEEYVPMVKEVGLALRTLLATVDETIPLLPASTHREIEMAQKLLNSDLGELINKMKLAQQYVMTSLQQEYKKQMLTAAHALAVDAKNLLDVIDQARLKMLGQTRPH
Chain of Albumin (Bos taurus) (P02769 whole entry, looked up): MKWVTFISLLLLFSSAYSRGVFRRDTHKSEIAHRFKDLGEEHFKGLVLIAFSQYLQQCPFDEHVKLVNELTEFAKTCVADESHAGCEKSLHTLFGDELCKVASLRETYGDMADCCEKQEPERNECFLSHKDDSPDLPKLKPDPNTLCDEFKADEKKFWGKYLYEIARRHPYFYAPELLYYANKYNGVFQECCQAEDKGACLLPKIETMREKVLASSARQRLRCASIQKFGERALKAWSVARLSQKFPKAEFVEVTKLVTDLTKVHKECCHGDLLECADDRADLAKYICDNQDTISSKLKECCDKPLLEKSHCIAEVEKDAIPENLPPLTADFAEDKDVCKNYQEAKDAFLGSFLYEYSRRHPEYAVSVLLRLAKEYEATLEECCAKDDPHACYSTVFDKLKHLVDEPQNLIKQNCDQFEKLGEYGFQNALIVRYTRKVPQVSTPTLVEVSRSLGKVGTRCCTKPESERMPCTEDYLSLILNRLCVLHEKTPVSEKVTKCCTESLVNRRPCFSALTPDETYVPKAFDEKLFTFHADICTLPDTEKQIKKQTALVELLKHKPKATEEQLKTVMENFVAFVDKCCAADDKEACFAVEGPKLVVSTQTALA
Chain of Follistatin (Homo sapiens) (P19883 whole entry, looked up): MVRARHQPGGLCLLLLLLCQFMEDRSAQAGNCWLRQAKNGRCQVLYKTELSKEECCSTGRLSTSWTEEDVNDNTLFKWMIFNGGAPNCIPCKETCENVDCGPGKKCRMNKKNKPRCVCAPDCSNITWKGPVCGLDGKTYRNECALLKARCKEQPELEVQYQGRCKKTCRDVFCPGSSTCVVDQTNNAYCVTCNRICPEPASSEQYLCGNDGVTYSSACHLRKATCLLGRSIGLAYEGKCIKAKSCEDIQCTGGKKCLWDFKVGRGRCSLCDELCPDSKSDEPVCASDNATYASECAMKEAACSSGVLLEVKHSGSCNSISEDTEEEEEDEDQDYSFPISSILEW

Compound	composite z-score (Albumin (Bos taurus))	composite Z-score [1]	composite z-score [2]	composite z-score [3]	composite z-score [4]	composite z-score [5]	composite z-score [6]	composite z-score (Sam68 (KHDRBS1))	composite z-score [7]	composite z-score [8]	composite z-score [9]	composite z-score [10]	composite z-score [11]	composite z-score [12]	composite z-score [13]	composite z-score [14]	z-score [15]	composite z-score (Lefty1)	composite z-score [16]	z-score [17]
O=C(NC1CC1)[C@@H]1c2ccccc2C(=O)N(C2CCCCC2)[C@H]1c1ccc(CO)cc1	-0.0383	0.635 (inactive)	-0.214	-0.136	0.554	2.64	1.99	0.454	-0.696	0.332	1.86	1.15	0.498	-0.518	0.27	-0.027	0.116	-0.413	0.063	0.0436 (inactive)
[N-]=[N+]=NCc1ccccc1[C@H]1OC(c2ccc(OCCCO)cc2)=N[C@@]1(Cc1ccccc1N=[N+]=[N-])C(=O)O	0.892	0.59 (inactive)	0.297	0.0889	0.63	1.43	0.455	1.33	0.0332	1.14	2.02	1.2	1.03	0.899	1.21	0.134	-0.0184	0.0929	1.23	-4.21 (inactive)
O=C1O[C@H](c2ccccc2)[C@H](c2ccccc2)N2[C@H]1[C@@H](C(=O)Nc1nc3ccccc3s1)[C@]1(C(=O)Nc3ccccc31)[C@H]2c1ccccc1OCCO	0.939	0.417 (inactive)	0.0242	-0.014	0.393	2.24	0.921	1.29	-0.131	0.668	1.71	0.813	0.832	0.966	0.453	0.64	-1.84	0.0835	1.02	0.389 (inactive)
CN1C2C=C(c3ccc(CO)cc3)C(C3C(=O)N(C(N)=O)C(=O)C32)C1C1CC1 (stereo not given)	-0.43	-0.378 (inactive)	-0.206	-0.146	-0.117	0.151	-0.262	0.267	-0.0733	0.688	0.573	-0.241	-0.215	0.586	-0.189	-0.379	-0.572	-0.72	0.239	-0.0168 (inactive)
C=CCC(OC(C)=O)[C@@H]1[C@@H](N(Cc2cccc3ccccc23)C(=O)c2ccc(C)cc2)c2cc(OCCCO)ccc2N1C(=O)Cc1ccc2ccccc2c1 (stereo not given in full)	0.706	-0.758 (inactive)	-0.0044	-0.149	0.15	0.738	-0.0124	-1.29	0.0854	-0.0292	-0.2	-0.0179	0.358	0.535	0.142	-0.0243	1.62	-0.136	-0.0836	-0.667 (inactive)
O=C1C2C=CC(C(O)c3ccccn3)N(Nc3ccc([N+](=O)[O-])cc3)C2C(=O)N1c1ccccc1 (stereo not given)	0.89	0.0129 (inactive)	0.0162	0.0215	0.592	0.438	1.85	0.102	-0.421	1.13	0.344	1.16	0.427	1.02	0.336	0.292	-0.378	-0.43	1.05	0.654 (inactive)
CCCCCN1CC=CC23O[C@@H]4/C=C\CCCOC(=O)C4[C@H]2C(=O)N(CCO)[C@@H]3C1=O (stereo not given in full)	0.73	0.0463 (inactive)	-0.18	-0.14	0.823	2.17	0.657	0.428	0.323	0.433	2.49	0.87	1.15	-0.728	-0.274	-0.0388	-0.953	0.126	0.759	-2.06 (inactive)
COC(=O)[C@]1(Cc2ccccc2N=[N+]=[N-])N=C(c2ccc(OCCCO)cc2)O[C@@H]1c1ccccc1CN=[N+]=[N-]	-0.836	0.636 (inactive)	0.169	-0.0439	0.483	1.36	-0.0388	1.27	0.232	0.844	0.335	1.12	2.02	0.206	1.07	1.38	-0.199	0.182	0.0031	-0.232 (inactive)
COCCOC(=O)N1C(=O)[C@@]2(c3cc(C#CCC(C(=O)OC)C(=O)OC)ccc31)[C@H](C(N)=O)[C@H]1C(=O)O[C@H](c3ccccc3)[C@H](c3ccccc3)N1[C@@H]2c1ccccc1OCCO	0.653	-0.145 (inactive)	-0.0565	0.201	0.593	0.882	-0.155	1.32	1.1	1.15	0.737	1.09	0.225	0.927	1.32	1.57	-0.116	1.26	0.556	-0.617 (inactive)
